Experimental data as given in PubChem BioAssay (NCI).
Compounds without any hit were thinned out: in the full panel of roughly 79,000, 15% have a hit. Calls of active or inactive are those of the source. Rule as the data show it: active = growth inhibition above about 70%; inactive = the rest.

Tests used:
[1] = NCI Yeast Anticancer Drug Screen. Data for the wt1 strain (AID 149);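 also: 0% = growth of vehicle-treated wt1 cultures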; conditions: S. cerevisiae wt1 strain (SPY 50644) growth inhibition, active compounds read high
How it was run: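 Measured: growth of wt1 yeast under compound versus vehicle treatment, reported as inhibition.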

[2] = NCI Yeast Anticancer Drug Screen. Data for the rad50EPP+ strain (AID 151);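 also: 0% = growth of vehicle-treated control cultures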; conditions: S. cerevisiae rad50 mutant strain, active compounds read high
How it was run: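 In this screen, rad50EPP+ yeast were exposed to compounds. Growth inhibition was scored against vehicle-treated controls.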

[3] = NCI Yeast Anticancer Drug Screen. Data for the mgt1 strain (AID 153); conditions: S. cerevisiae mgt1 mutant growth inhibition, active compounds read high
How it was run: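 mgt1 strain exposed; growth vs vehicle control recorded as inhibition.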

[4] = NCI Yeast Anticancer Drug Screen. Data for the rad50 strain (AID 155);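 also: 0% = growth of vehicle-only cultures of the same strain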; conditions: S. cerevisiae rad50 strain growth inhibition, active compounds read high
How it was run: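 Growth of the mutant yeast was measured after compound exposure and referenced to vehicle-treated cultures.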

[5] = NCI Yeast Anticancer Drug Screen. Data for the mec2-1 strain (AID 157); conditions: S. cerevisiae mec2-1 strain, active compounds read high
How it was run: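 Vehicle-treated cultures served as reference for growth inhibition of compound-exposed mec2-1 yeast.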

[6] = NCI Yeast Anticancer Drug Screen. Data for the rad14 strain (AID 159);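 also: 0% = growth of vehicle-treated control cultures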; conditions: S. cerevisiae rad14 strain growth inhibition, active compounds read high
How it was run: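 Here, inhibition of yeast growth was measured after compound exposure, using a strain with a genetic defect in DNA damage repair and vehicle-treated cultures as the reference.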

[7] = NCI Yeast Anticancer Drug Screen. Data for the sgs1 mgt1 strain (AID 161);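 also: 0% = growth of cultures given vehicle only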; conditions: S. cerevisiae sgs1 mgt1 strain, active compounds read high
How it was run: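 Genetically altered yeast, compound exposure, growth inhibition relative to vehicle.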

[8] = NCI Yeast Anticancer Drug Screen. Data for the CLN2oe strain (AID 163);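 also: 0% = growth of vehicle-only control cultures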; conditions: S. cerevisiae CLN2oe strain, active compounds read high
How it was run: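 Inhibition relative to vehicle-treated yeast is reported. Cells: strain with genetic alteration in cell-cycle control, grown with compound.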

[9] = NCI Yeast Anticancer Drug Screen. Data for the cln2 rad14 strain (AID 165);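 also: 0% = growth equal to vehicle treated cultures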; conditions: S. cerevisiae cln2 rad14 strain, active compounds read high
How it was run: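 Each compound was tested on cln2 rad14 yeast. Inhibition of growth was calculated against vehicle-exposed controls.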

[10] = NCI Yeast Anticancer Drug Screen. Data for the bub3 strain (AID 167); conditions: S. cerevisiae bub3 mutant strain, active compounds read high
How it was run: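 Whole-cell yeast assay. The mutant strain was incubated with compounds, and growth inhibition was determined by comparison with vehicle-treated cells.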

[11] = NCI Yeast Anticancer Drug Screen. Data for the mlh1 strain (AID 171);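 also: 0% = growth of vehicle-treated control cultures of the same strain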; conditions: S. cerevisiae mlh1 strain growth inhibition, active compounds read high
How it was run: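 Vehicle-normalised growth inhibition of a repair- or checkpoint-altered yeast strain following compound treatment.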

[12] = NCI Yeast Anticancer Drug Screen. Data for the sgs1 strain (AID 173);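 also: 0% = growth of vehicle-only control cultures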; conditions: S. cerevisiae sgs1 mutant, active compounds read high
How it was run: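 Screen format: yeast with repair or checkpoint alterations, compound exposure, growth read relative to vehicle.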

[13] = NCI Yeast Anticancer Drug Screen. Data for the mlh1 rad18 strain (AID 175); conditions: S. cerevisiae mlh1 rad18 strain growth inhibition, active compounds read high
How it was run: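 Vehicle-treated cultures served as the reference for growth inhibition in a yeast strain carrying DNA damage repair alterations exposed to each compound.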

[14] = NCI Yeast Anticancer Drug Screen. Data for the rad18 strain (AID 177); conditions: S. cerevisiae rad18 mutant growth inhibition, active compounds read high
How it was run: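 Test articles were incubated with altered yeast defective in DNA damage repair. Results are given as inhibition of growth versus vehicle.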

[15] = NCI Yeast Anticancer Drug Screen. Data for the wt2 strain (AID 169);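 also: 0% = growth of vehicle-treated yeast cultures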; conditions: S. cerevisiae wt2 strain growth inhibition, active compounds read high
How it was run: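 Inhibition of yeast growth was determined after compound treatment, normalised to controls receiving only vehicle.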

[16] = at 5.0 µM (retest, dose inferred, filed as 0.5)
[17] = at 50.0 µM (retest, dose inferred, filed as 5.0)

Measured: growth inhibition

Cn1c(COc2ccc(/C=N/NC(=O)CCC(=O)N/N=C/c3ccc(OCc4c[n+]5ccccc5n4C)cc3)cc2)c[n+]2ccccc12
active: [1]; at 100.0 µM 81% | [3]; at 100.0 µM 98% | [4]; at 100.0 µM 97% | [5]; at 100.0 µM 96% | [6]; at 100.0 µM 97% | [8]; at 100.0 µM 76% | [10]; at 100.0 µM 95% | [11]; at 100.0 µM 96% | [12]; at 100.0 µM 96% | [13]; [17] 84% | [13]; at 50.0 µM 90.2% | [14]; at 100.0 µM 98%
inactive: [1]; at 1.2 µM 6% | [1]; at 3.7 µM 7% | [1]; at 11.0 µM 11% | [1]; at 33.0 µM 12% | [2]; at 1.2 µM -4% | [2]; at 3.7 µM -7% | [2]; at 11.0 µM -18% | [2]; at 33.0 µM -18% | [2]; at 100.0 µM 45% | [3]; at 1.2 µM 4% | [3]; at 3.7 µM 3% | [3]; at 11.0 µM 4% | [3]; at 33.0 µM 24% | [4]; at 1.2 µM 1% | [4]; at 3.7 µM 2% | [4]; [16] -11% | [4]; at 11.0 µM 1% | [4]; at 33.0 µM 5% | [4]; [17] 55% | [4]; at 50.0 µM 49.1% | [5]; at 1.2 µM -2% | [5]; at 3.7 µM 0% | [5]; [16] -10% | [5]; at 11.0 µM 0% | [5]; at 33.0 µM 10% | [5]; [17] 12% | [5]; at 50.0 µM 32.1% | [6]; at 1.2 µM 0% | [6]; at 3.7 µM -1% | [6]; at 11.0 µM 0% | [6]; at 33.0 µM 7% | [7]; [16] -1% | [7]; [17] 47% | [7]; at 50.0 µM 63.4% | [8]; at 1.2 µM -5% | [8]; at 3.7 µM -3% | [8]; at 11.0 µM -3% | [8]; at 33.0 µM -5% | [9]; [16] -8% | [9]; [17] 28% | [9]; at 50.0 µM 18.8% | [10]; at 1.2 µM -3% | [10]; at 3.7 µM -6% | [10]; [16] -24% | [10]; at 11.0 µM -6% | [10]; at 33.0 µM -1% | [10]; [17] 33% | [10]; at 50.0 µM 18.9% | [11]; at 1.2 µM 1% | [11]; at 3.7 µM -2% | [11]; at 11.0 µM -1% | [11]; at 33.0 µM 8% | [12]; at 1.2 µM 4% | [12]; at 3.7 µM 4% | [12]; at 11.0 µM 5% | [12]; at 33.0 µM 16% | [13]; [16] -15% | [14]; at 1.2 µM 2% | [14]; at 3.7 µM 3% | [14]; at 11.0 µM 28% | [14]; at 33.0 µM 9%

CN(C)c1ccc(/C=C/c2ccnc3ccc4ccccc4c23)cc1
active: [4]; at 100.0 µM 70% | [5]; at 33.0 µM 82% | [5]; at 100.0 µM 82% | [6]; at 33.0 µM 83% | [6]; at 100.0 µM 80% | [7]; [17] 76% | [7]; at 50.0 µM 91.4% | [10]; at 33.0 µM 83% | [10]; at 50.0 µM 70% | [10]; at 100.0 µM 79%
inactive: [1]; at 1.2 µM -6% | [1]; at 3.7 µM -9% | [1]; at 11.0 µM -6% | [1]; at 33.0 µM 34% | [1]; at 100.0 µM 48% | [2]; at 1.2 µM 2% | [2]; at 3.7 µM 8% | [2]; at 11.0 µM 15% | [2]; at 33.0 µM 4% | [2]; at 100.0 µM -14% | [3]; at 1.2 µM -3% | [3]; at 3.7 µM -2% | [3]; at 11.0 µM 45% | [3]; at 33.0 µM 69% | [3]; at 100.0 µM 58% | [4]; at 1.2 µM -7% | [4]; at 3.7 µM 3% | [4]; [16] 9% | [4]; at 11.0 µM 30% | [4]; at 33.0 µM 67% | [4]; [17] -7% | [4]; at 50.0 µM 69% | [5]; at 1.2 µM -7% | [5]; at 3.7 µM -7% | [5]; [16] -7% | [5]; at 11.0 µM 4% | [5]; [17] -18% | [5]; at 50.0 µM 27.3% | [6]; at 1.2 µM -5% | [6]; at 3.7 µM -4% | [6]; at 11.0 µM 28% | [7]; [16] -2% | [8]; at 1.2 µM -11% | [8]; at 3.7 µM -16% | [8]; at 11.0 µM -15% | [8]; at 33.0 µM 2% | [8]; at 100.0 µM 55% | [9]; [16] -14% | [9]; [17] 22% | [9]; at 50.0 µM 6.65% | [10]; at 1.2 µM -6% | [10]; at 3.7 µM -8% | [10]; [16] -4% | [10]; at 11.0 µM 6% | [10]; [17] 3% | [15]; at 1.2 µM -6% | [15]; at 3.7 µM -5% | [15]; at 11.0 µM 50% | [15]; at 33.0 µM 61% | [15]; at 100.0 µM 51%
